Laboratory results taken from ChEMBL document CHEMBL1157539, “Thousands of chemical starting points for antimalarial lead identification” (Nature, 2010).

These molecules were tested on HepG2 (assay: GSK_TCMDC: Percent inhibition of human HepG2 cell line. Test compounds present at 10uM.).
Type: functional

Q: For O=C(NCCN1CCOCC1)c1ccc(CNC(=O)c2ccc(O)c(-c3ccc(Cl)c(Cl)c3)c2)cc1, which Inhibition is on record?
A: 3%

Q: Which Inhibition does the source give for CCCCCCN1CCN(Cc2cccc(NC(=O)c3ccc(Cl)c(Cl)c3)c2)CC1.O=C(O)C(F)(F)F here?
A: 31%

Q: With Cc1cc(C(=O)Nc2ccc3c(c2)CCN3C2CCN(Cc3ccc(O)cc3)C2)no1 (stereo unspecified) as the molecule, how does the Inhibition read?
A: 3%

Q: How did the Inhibition turn out when CCOc1ccc(C(=O)Nc2ccc(-c3nc4ccccc4[nH]3)cc2)cc1[N+](=O)[O-] was run?
A: 22%

Q: Cc1nnc2c(N(C(=O)NCCc3ccccc3)C(=O)NCCc3ccccc3)cc3cc(Cl)ccc3n12 was tested. Which Inhibition did it give?
A: 0%

Q: For CN1CCC(NCc2cccc(-c3ccc(S(=O)(=O)NCCN4CCCC4)s3)c2)CC1.O=C(O)C(F)(F)F, which Inhibition is on record?
A: 10%

Q: CC(C)Cc1nc(N)nc(N)c1-c1ccc(Cl)cc1 was tested. Which Inhibition did it give?
A: 5%

Q: For COc1ccc2nccc([C@@H](O)CN3CCC(CO)(NCc4cc5ccccc5o4)CC3)c2c1.O=C(O)C(=O)O, which Inhibition is on record?
A: 12%

Q: Which Inhibition does the source give for Clc1cc(Cl)c2c(c1)C(NCCCNc1nc3ccccc3[nH]1)CCO2 (stereo unspecified) here?
A: 28%

Q: For COc1ccc2nccc([C@@H](O)CN3CCC(NCc4cc5ccc(Cl)cc5[nH]4)CC3)c2c1.O=C(O)C(=O)O, which Inhibition is on record?
A: 30%

Q: How did the Inhibition turn out when COc1ccc(CN(C)CCOc2ccc(NC(=O)c3cccc4c(=O)c5cc(SC)ccc5[nH]c34)cc2)cc1OC was run?
A: 67%

Q: CC(=O)Nc1ccc(OCCN(Cc2ccccc2C(F)(F)F)c2ccc(C#N)c(C(F)(F)F)c2)cc1 was tested. Which Inhibition did it give?
A: 8%

Q: Which Inhibition does the source give for Cc1nc(N)nc(N)c1-c1cc(Cl)c(N)c(Cl)c1 here?
A: 62%

Q: Which Inhibition does the source give for C=CCOc1ccccc1CNCC(O)c1cc(Br)cs1 (stereo unspecified) here?
A: 25%

Q: Which Inhibition does the source give for O=C(O)C(F)(F)F.O=S(=O)(NCCN1CCCC1)c1ccc(-c2cccc(CNCc3ccc(F)cc3)c2)cc1F here?
A: 43%

Q: For O=C(Nc1cccc(CN2CCCN(CC3CC3)CC2)c1)c1ccc(Cl)c(Cl)c1.O=C(O)C(F)(F)F, which Inhibition is on record?
A: 13%

Q: CCN(CC)CCN(Cc1ccc(-c2ccc(C(F)(F)F)cc2)cc1)C(=O)Cn1cc(CCCCc2cccc(F)c2F)c(=O)c2ccccc21.O=C(O)C(O)C(O)C(=O)O was tested. Which Inhibition did it give?
A: 18%

Q: How did the Inhibition turn out when Cc1ccc(-c2nc3cc(C(=O)NC4CCC(N5CCCc6ccc(C#N)cc6C5)CC4)ccc3[nH]2)cc1 (stereo unspecified) was run?
A: 23%

Q: Which Inhibition does the source give for O=C(Nc1ccc(OC2CCN(Cc3ccsc3)C2)c(Cl)c1)c1ccsc1.O=C(O)C(F)(F)F (stereo unspecified) here?
A: 4%

Q: With Cc1onc(-c2ccc(Cl)cc2)c1-c1ccnn1S(=O)(=O)c1ccc(Cl)cc1 as the molecule, how does the Inhibition read?
A: 0%

Q: For CS(=O)(=O)N1CC2(CCN(CCC(NC(=S)Nc3ccccc3)c3ccc(Cl)c(Cl)c3)CC2)c2ccccc21 (stereo unspecified), which Inhibition is on record?
A: 24%

Q: With COCCNCc1cccc(-c2ccc3c(Nc4cc(O)c(Cl)cc4F)ccnc3c2)c1 as the molecule, how does the Inhibition read?
A: 0%

Q: O=c1cc(NCCCNC2CCCc3c2ccc2ccccc32)[nH]c2ccccc12 (stereo unspecified) was tested. Which Inhibition did it give?
A: 0%

Q: How did the Inhibition turn out when Cc1cc(C)c(NC(=O)NC2CCN(CCCCCNC(=O)/C=C/c3ccc(Cl)c(Cl)c3)C2)c(C)c1 (stereo unspecified) was run?
A: 23%

Q: For CN(c1ccc(NC(=O)Nc2cccc(Cl)c2)cc1)c1ccnc(N)n1.Cl, which Inhibition is on record?
A: 75%

Q: OC1(c2ccccc2)c2cc(Cl)ccc2OC1c1nc2c(Cl)ccc(Cl)c2o1 (stereo unspecified) was tested. Which Inhibition did it give?
A: 7%
